# S1P4 antagonist – S1P4 receptor antagonists, primary screen, cell-based; Sphingosine 1-phosphate receptor 4 (Homo sapiens), O95977; S1P4-expressing cells, antagonist mode, reporter read-out; inhibition, % at 4.98 µM; actives 0.26% (n = 220,000); AID 1510, 2009; in the data active means inhibition above about 29%;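 further: 0% = wells stimulated with agonist and 100% = vehicle wells without agonist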
# Target sequence (O95977 whole entry, looked up): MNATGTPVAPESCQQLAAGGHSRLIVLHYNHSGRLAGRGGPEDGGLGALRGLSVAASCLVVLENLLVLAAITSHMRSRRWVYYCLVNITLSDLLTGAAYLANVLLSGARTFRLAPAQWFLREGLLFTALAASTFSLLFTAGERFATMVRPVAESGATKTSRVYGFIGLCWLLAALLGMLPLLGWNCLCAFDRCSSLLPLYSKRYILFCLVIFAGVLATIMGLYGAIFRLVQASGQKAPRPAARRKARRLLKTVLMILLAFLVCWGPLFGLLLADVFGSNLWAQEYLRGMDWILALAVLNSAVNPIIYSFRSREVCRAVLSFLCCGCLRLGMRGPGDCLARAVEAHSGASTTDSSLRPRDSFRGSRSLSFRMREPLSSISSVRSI
# S1P3 antag – S1P3 receptor antagonists, primary screen, cell-based. Sphingosine 1-phosphate receptor 3 (Homo sapiens), Q99500. inhibition, % at 4.98 µM. actives 0.27% (n = 170,000). CHO S1P3 NFAT-BLA reporter, FRET fluorescence, antagonist mode;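 active means inhibition above the plate cutoff, the mean inhibition of test wells on that plate plus 3 SD, cut at about 28% in these data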;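 further: cells challenged with S1P at its EC80 of 0.8 µM; blue over green emission ratio from cleaved BLA substrate after 4 h stimulation; 0% = S1P-stimulated wells and 100% = unstimulated DMSO-only wells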
# S1P4 ag – S1P4 receptor agonists, primary screen, cell-based; Sphingosine 1-phosphate receptor 4 (Homo sapiens), O95977; S1P4-expressing cell line, agonist reporter assay; activation, % at 4.98 µM; actives 0.35% (n = 220,000); AID 1509, 2009; in the data active means activation above about 11%;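 further: 0% = DMSO vehicle and 100% = reference agonist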
# Hsp70 activator – Hsp70 transcriptional activators, primary screen, cell-based, HeLa, Hsp70 promoter luciferase, luminescence, 10 µM; activation, % at 10 µM; HeLa Hsp70 promoter luciferase reporter; scaled: vehicle 0, proteasome-inhibitor control 100%; AID 1203, 2008; actives 0.04% (n = 200,000);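 active means activation above the mean across all tested compounds plus 3 SD, cutoff set per campaign, cut at about 5.5% in these data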;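 further: 100% = MG132 at 30 µM as the positive control and 0% = DMSO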
# HSF1 inh – HSF1 inhibitors in luciferase reporter cells, primary screen, cell-based, NIH3T3, luminescence; NIH3T3-HGL HSE-luciferase, MG132-induced, luminescence 8 h; active compounds read low; activity change, negative = inhibition, % at 7.5 µM (by protocol); actives 0.77% (n = 300,000);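 active means more than half of replicate wells show activity change below -50%, luminescence cut by over half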;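 further: luciferase reports HSF-1 transcriptional activity via heat shock element; 0% = median of DMSO wells and -100% = zero luminescence signal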
# HSF1 activator – HSF-1 activators, primary screen, NIH3T3-HGL cells, MG132 stress, luminescence, single point; NIH3T3-HGL HSF-1 luciferase reporter, 8 h; 100% = twice DMSO control signal; activation, % at 9 µM; actives 1.7% (n = 300,000); AID 504408, 2011;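 active means mean replicate activation of at least 50% with a set share of replicates each reaching 50%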;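 further: 0% = median of the neutral control wells and 100% = twice that signal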
# * hit, by the source's call; / = no result given. Shown are actives, neighbours in structure and some others; about 2.9% of the full set was active somewhere.
SMILES,S1P4 antagonist,S1P3 antag,S1P4 ag,Hsp70 activator,HSF1 inh,HSF1 activator
CCN(CC)c1ccc(S(=O)(=O)N2CCCCC2)cc1NC(=O)C1CCC1,/,/,/,/,5.2,8.8
CC(=O)Nc1ccc(NC(=O)Nc2ccc(C)cc2C)cc1,8.5,-8.7,0.8,-0.2,0.7,22.5
CS(=O)(=O)c1ccc(C(=O)OCC(=O)NC(=O)C2CCCCC2)cc1[N+](=O)[O-],-2.0,10.7,-0.5,-0.2,41.6,69.5*
CC(Oc1ccc(Br)cc1)C(=O)NC1CCN(Cc2ccccc2)CC1 (stereo not given),/,/,/,/,-6.0,-1.6
Clc1c(CSc2nc3ccccc3o2)nc2sccn12,1.6,/,-0.7,0.2,77.7,102.9*
Cc1nn(-c2ccccc2)c2c1C(c1ccncc1)C(C#N)=C(N)O2 (stereo not given),-3.4,-38.3,5.3,-0.3,1.5,25.6
CCn1c(/C=C/c2c[nH]c3ccccc23)nc2ccccc2c1=O,2.7,-8.9,1.4,-0.1,32.0,81.5*
Cc1sc2nc(C3CC3)nc(SCC(=O)N3CCc4ccccc4C3)c2c1C,-5.8,/,-2.9,-0.1,16.9,67.5*
CCCCOCCCN1CC(=O)N2[C@@H](Cc3c([nH]c4ccccc34)C2(C)C)C1=O,/,/,/,/,29.4,69.7*
O=C(CNC(=O)c1nc[nH]c1C(=O)NCc1ccccc1)OCc1ccccc1,/,/,/,/,-4.8,-3.2
CC(C)SC1=NC(C)(C)C=C(/C=C/c2ccc(Cl)cc2Cl)N1,15.1,/,0.9,-0.1,57.1,82.4*
Cc1ccc(C(=O)NNC(=O)C2CCN(c3ncccn3)CC2)cc1,/,/,/,/,-4.6,-3.9
COc1ccc(NC2=Nc3ccccc3N3C2=Nc2c(c(C)nn2-c2ccc(C)cc2)C3c2cccnc2)cc1 (stereo not given),-5.4,/,-0.1,-0.2,-81.0*,-85.8
Cc1ccc(N(C(=O)c2ccco2)C(C(=O)NC2CCCC2)c2cccnc2)cc1 (stereo not given),/,/,/,/,-6.4,-3.4
Cc1ccc2nc(-c3ccc(SCC(=O)Nc4ccc5c(c4)OCCO5)nc3)[nH]c2c1,0.3,-5.9,2.8,0.2,35.9,55.5*
CSc1ccccc1NC(=S)NCc1ccc(Cl)cc1,/,/,/,/,38.7,63.8*
CC(C)CCNC(=O)CCn1nc(-c2ccc(Cl)cc2)ccc1=O,/,/,/,/,2.0,14.9
COc1cc(SC)ccc1C(=O)NCC1CCCO1 (stereo not given),1.0,1.1,-4.0,2.8,-74.0*,-80.0
CCOc1ccc(S(=O)(=O)N2CCOCC2)cc1NS(=O)(=O)c1ccc(OC)c([N+](=O)[O-])c1,/,/,/,/,-0.5,-5.5
COc1ccc2cc(C(=O)C3CCCN(C(=O)CCc4cnn(C)c4)C3)ccc2c1 (stereo not given),-5.9,9.5,0.6,0.1,26.8,38.3
N#Cc1ccc(Cl)cc1NC(=O)CNCc1cccs1,/,/,/,/,24.7,64.8*
Fc1ccc(N=C2NN=C(c3cc(F)ccc3F)CS2)cc1,-5.4,4.5,-1.2,-0.2,/,/
Cc1ccc(-c2cc(C(=O)Nc3cccnc3)c3ccccc3n2)o1,5.0,-27.0,-1.2,-0.2,34.4,52.1*
O=C(CSc1nc2ccccc2c(=O)n1Cc1ccccc1)NCc1ccco1,4.5,/,0.6,-0.2,1.9,2.8
COc1cc(CNC2CCCC2)cc(OC)c1,-0.3,-36.9,2.4,0.2,27.7,59.3*
SMILES,S1P4 antagonist,S1P3 antag,S1P4 ag,Hsp70 activator,HSF1 inh,HSF1 activator
Cc1ccnc(NC(=O)c2cc3ccccc3oc2=O)c1,-34.5,-13.1,0.4,-0.2,25.9,67.0*
CN(C)c1ccc(C(CNS(=O)(=O)c2ccc3ccccc3c2)N2CCOCC2)cc1 (stereo not given),/,/,/,/,-5.3,-8.3
O=c1[nH]c(SCc2ccc(Cl)cc2)nc2ccsc12,-96.0,-14.3,0.5,0.2,72.1,126.9*
Cc1cccn2c(=O)c3cc(S(=O)(=O)c4ccccc4)c(=N)n(Cc4ccco4)c3nc12,-19.9,-2.8,2.5,0.1,6.9,48.9
O=C(NCC1COCCO1)c1ccc2nc(Cc3cccc(Cl)c3)oc2c1 (stereo not given),/,/,/,/,15.9,8.0
CC1CN(c2snnc2C=C2C(=O)OC(C)(C)OC2=O)CC(C)O1 (stereo not given),-12.3,-20.2,-0.7,0.1,1.4,-3.6

# Bioassay records deposited in PubChem by several laboratories.
